The values below come from PubChem BioAssay (EPA / NIEHS).

Structures are written as SMILES. Activity calls are given as the source filed them. The calls were made as follows: active = hit-call score of the fitted dose curve at least 0.9, where 1 is the maximum; inactive = score below 0.9.

A short description of the test: ATG_M_19_CIS: Attagene CIS-FACTORIAL HepG2 Assay for M19 Transcription Factor (Internal Marker) (AID 2282939). As to conditions: HepG2 Attagene CIS-FACTORIAL M19 internal marker reporter; actives raise or lower the signal. Summed up:
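Transfect HepG2 with MRTU reporter library → dose chemical, 24 h → isolate total RNA, reverse-transcribe with oligo(dT) → PCR, 6-FAM label, HpaI cut (2 h, 37 C) → capillary electrophoresis. Bidirectional fit vs DMSO.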
For `CCOC(=O)CC(C)O` (centres undefined), the call was inactive.
Consider `[Cl][Au]([Cl])[Cl]`, for which the result was inactive.
Next, `CCCCCC(C=O)=Cc1ccccc1`: “inactive”.
`C=CC(C)C#N` (centres undefined): the compound was classed as inactive.
Next, `C[C@H]1O[C@@H](O[C@H]2[C@@H](O)C[C@H](O[C@H]3[C@@H](O)C[C@H](O[C@H]4CC[C@@]5(C)[C@H](CC[C@@H]6[C@@H]5C[C@@H](O)[C@]5(C)[C@@H](C7=CC(=O)OC7)CC[C@]65O)C4)O[C@@H]3C)O[C@@H]2C)C[C@H](O)[C@@H]1O`: “inactive”; `ClC(c1ccccc1)(c1ccccc1)c1ccccc1`: “inactive”; `O=c1c(O)c(-c2ccc(O)cc2)oc2cc(O)cc(O)c12`: “inactive”.
`CN1CCOCC1`: the compound was called inactive.
Regarding `CS(=O)(=O)c1ccc(C2=C(c3ccccc3)C(=O)OC2)cc1`, the compound was classed as inactive.
Next, `CC1C2CC(CC2C2CCCC(O)C2)C1(C)C` (centres undefined): “inactive”.
On to `CC(O)C1CCCCC1` (centres undefined), for which the call was inactive.
Turning to `Oc1c(Cl)cc(Cl)c(Cl)c1Cc1c(O)c(Cl)cc(Cl)c1Cl`, the compound was classed as inactive.
The entry for `COS(=O)(=O)O` is “inactive”; for `CCCCCCOC(=O)CCC` it is “inactive”; for `COC(C)(C)CCCC(C)CC=O` (centres undefined) it is “inactive”.
As to `CSCCC=O`, the outcome was inactive.
With `Brc1ccc(Br)c(Br)c1`, the outcome was inactive.
With `CCOCCOCCOCC`, the call was inactive.
`C=CCN(CC=C)CC=C`: the call was inactive.
Next, `CC(C)(N=C=O)c1cccc(C(C)(C)N=C=O)c1`: “inactive”; `CCOc1ccccc1O`: “inactive”; `CCCCOCC`: “inactive”.
Next, `CC1=CC[C@@]23C[C@@H]1C(C)(C)[C@@H]2CC[C@H]3C`: “inactive”; `C[Si](C)(C)O[Si](C)(C)C`: “inactive”.
